The values below come from PubChem BioAssay AID588477 (NMMLSC, 2011).

In this experiment the test system is Rab7. As to the kind of experiment: small GTPase nucleotide-binding inhibition, multiplex panel – biochemical, round 1 SAR, Mg buffer, multiplex flow cytometry, selectivity assay for Cdc42 probe extension project, SAR follow-up (AID 588477). The note with it: GST-GTPase beads, Bodipy-GTP binding; series mostly up to 100 µM.

Structures are written as SMILES. The source made the active and inactive calls.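 Rule for the calls: active = valid curve fit with half-effect dose at most 10 µM and total binding change across doses of 30 points or more; inactive = the rest.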

Regarding `COc1ccc(C2CC(c3ccccc3)=NN2c2ccc(S(N)(=O)=O)cc2)cc1` (configuration not stated), the result was inactive. Turning to `O=C(C#Cc1ccccc1)c1cccc([N+](=O)[O-])c1`, the outcome was inactive.
